# HT1080 IDH1KD tx: qHTS for induction of synthetic lethality in tumor cells producing 2HG: qHTS for the HT-1080-IDH1KD cell line; AID 686971, 2013; Potency, µM (series often up to 46.1 µM), for inactives: at the top dose activity, negative = toxicity, usual class: cytotoxic; HT-1080 IDH1 knockdown viability, ATP luminescence, 48 h; 360,000 compounds, 2% hits;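 further: potency means the concentration at half of the fitted maximal effect; 0% = DMSO wells and -100% = cell-free medium wells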
#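 % activity derives from luminescence (CellTiter-Glo), normalised to DMSO and no-cell wells. HT-1080-IDH1KD cells, 750/well, had 48 h compound exposure at 37 °C.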
# TDP1 cell noCPT: qHTS for Inhibitors of human tyrosyl-DNA phosphodiesterase 1 (TDP1): qHTS in cells in absence of CPT | Potency, µM (titrated, usually from 46.2 µM), inactives show top-dose activity change, negative = growth inhibition, usual class: inhibitors | DT40 Tdp1-/- hTDP1 cells, no CPT, ATP luminescence, 48 h | 420,000 compounds, 15% hits; further: potency means the concentration at half of the fitted maximal effect; nearly all actives have a fitted effect of over 55% in size
#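 Luminescent ATP content (CellTiter-Glo) served as the growth readout. Knockout chicken DT40 cells expressing human TDP1 were exposed to compounds without camptothecin for a minimum 48 hr at 37 °C.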
# ELG1 repair inh: qHTS screen for small molecules that inhibit ELG1-dependent DNA repair in human embryonic kidney (HEK293T) cells expressing luciferase-tagged ELG1. HEK293T ELG1-luciferase reporter, luminescence, 16 h; DNA damage induced by 5-fluorouridine. Potency, µM (doses to about 46.1 µM), inactives show top-dose activity change, negative = inhibition, most hits filed as inhibitors. 330,000 compounds, 2.3% hits; further: potency means the concentration at half of the fitted maximal effect; nearly all actives have a fitted effect of over 55% in size
#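 DMSO vehicle served as the neutral condition. Each well held 2,000 cells given 5-fluorouridine plus compound; after 16 hr at 37 °C/5% CO2, ONE-Glo was added and luciferase measured 30 min later.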
# IL1B secr inh: qHTS for Inhibitors of Inflammasome Signaling: IL-1-beta AlphaLISA Primary Screen; AID 743279, 2014; 360,000 compounds, 4.7% hits; activity change, % at 57.5 µM; THP-1 LPS/ATP IL-1B secretion, AlphaLISA, 16 h; hits give low values; in the data active means activity change below about -50%; inconclusive means mostly about -30% to -49%
#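 Secreted IL-1B measured by AlphaLISA bead assay after 16 h compound exposure of THP-1 cells; compounds (final up to 57.5 uM) added 1 h before LPS (250 ng/mL) and ATP (1.25 mM) stimulation; lower signal means less secretion.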
# TDP1 cell CPT: qHTS for Inhibitors of human tyrosyl-DNA phosphodiesterase 1 (TDP1): qHTS in cells in presence of CPT; chicken DT40 Tdp1-/-;hTDP1 cells + 20 nM CPT, ATP luminescence, 48 h; Potency, µM (top dose mostly 46.2 µM), inactives show at the top dose activity change, negative = growth inhibition, actives largely listed as inhibitors; 420,000 compounds, 12% hits; AID 686979, 2013; further: potency means the concentration at half of the fitted maximal effect; nearly all actives have a fitted effect of over 55% in size
#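 Chicken DT40 Tdp1-/- cells complemented with human TDP1, 400 cells/well, exposed to compounds plus 20 nM camptothecin for at least 48 h at 37 C; viability read as ATP content by CellTiter-Glo luminescence.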
# HT1080-NT tox: qHTS for induction of synthetic lethality in tumor cells producing 2HG: qHTS for the HT-1080-NT fibrosarcoma cell line. AID 686970, 2013. 360,000 compounds, 1.6% hits. Potency, µM (top dose mostly 46.1 µM), inactives show at the highest dose activity, negative = less viability, actives largely listed as cytotoxic. HT-1080-NT fibrosarcoma viability, CellTiter-Glo ATP luminescence, 48 h;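 further: NT is the 2HG producing partner of a matched IDH1 knockdown line; potency means the concentration at half of the fitted maximal effect; 0% = DMSO-treated cells and -100% = media-only wells without cells; nearly all actives have a fitted effect of over 55% in size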
#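 Viability of the 2HG-overproducing fibrosarcoma line after 48 hours of compound exposure at 37 degrees C was determined by luminescence with CellTiter-Glo, and concentration-effect curves were then fitted and categorized.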
# The depositor's hits bear a star; ? = inconclusive; nt = no result shown; [ ] = dose if it differs, or a comment. Sampled rows, rich in hits. Any-hit rate of the full collection: about 19%. Unless noted, the call rests on the fitted dose curve; in most records, active means well fitted curve in the direction sought with a large enough effect; inconclusive means small, poorly fitted or top-dose-only effect, or another doubt; inactive means no such curve, though single readings can be large; an effect the other way counts as inactive or inconclusive. Unless noted, on the % scale 0 is the no-effect control and ±100 the full control effect.
SMILES,HT1080 IDH1KD tx,TDP1 cell noCPT,ELG1 repair inh,IL1B secr inh,TDP1 cell CPT,HT1080-NT tox
O=C(Nc1ccc2ccccc2c1)c1ccc(Cl)cc1,-2.1%,-3.7%,?,-23.8,-8.9%,-2.4%
COC(=O)C1=C(C)NC(=O)/C1=C\c1cc(C)n(-c2cccc(C)c2)c1C,15.7%,16.4µM*,?,?,?,3.3%
CCC(C)[C@H]1CN=C(N)N1CCCc1cc(OC)c(OC)c(OC)c1 (some centres not stated),0.7%,-18.7%,4.2%,-1.1,-10.0%,-1.4%
Cc1ccc(NC(=O)CSc2ccc(-c3ccccn3)nn2)c(C)c1,14.9%,?,20.6µM*,9.0,?,18.6%
O=C(NCCc1ccccc1)C1CCCN1C(=O)Nc1ccc(F)cc1 (configuration not stated),6.5%,14.6µM*,-5.9%,-1.6,?,12.4%
CCCOC(=O)c1ccc(NC(=O)Cc2cccs2)cc1,-0.9%,?,?,23.7,-8.6%,1.8%
O=S1(=O)c2ccccc2N(Cc2ccccc2F)c2ccccc21,nt,-26.9%,nt,nt,?,nt
CCS(=O)(=O)c1ccc(N=Nc2ccc(O)c3ncccc23)c(OC)c1,5.17µM*,1.3µM*,?,111.0,1.84µM*,1.46µM*
Cc1nn(-c2ccccc2)c(N2CCCC2)c1/C=N/NC(=O)c1cc(-c2ccccn2)nc2ccccc12,-4.0%,11.6µM*,8.2µM*,-6.6,20.6µM*,-9.4%
CN(C)S(=O)(=O)c1ccc(Cl)c(NC(=O)CSc2nc3c(cc2C#N)C(=O)CC(C)(C)C3)c1,-22.7%,?,-16.1%,-6.3,?,-20.1%
Cn1ccnc1SCC(=O)Nc1ccc(SC(F)F)cc1,7.1%,?,?,-20.1,-24.0%,21.8%
O=C(c1cnn(-c2nccc(-c3ccccc3C(F)(F)F)n2)c1C1CC1)N1CCN(CCO)CC1,nt,-15.8%,nt,nt,-11.5%[9.04 µM],nt
COc1cc2c(cc1OC)CN(CC(=O)Nc1ccccc1C(=O)NC1CC1)CC2,-0.9%,11.1%,-10.0%,-15.9,-26.2%,-8.7%
COc1ccccc1N1CCN(CCCNC(=O)c2cnn(-c3cccc(Cl)c3)c2C2CCN(C(=O)OC(C)(C)C)CC2)CC1,nt,7.31µM*,nt,nt,9.2µM*,nt
C=CCc1cccc(/C=N/NC(=O)CCC(=O)Nc2ccc(F)cc2)c1O,23.1µM*,8.2µM*,?,124.2,9.2µM*,?
CCOc1ccc(-c2cccc(NS(=O)(=O)c3cccc([N+](=O)[O-])c3)c2)nn1,1.8%,?,nt,15.0,-27.1%,1.6%
CC(C)N(C)c1ncnc2c1ncn2[C@H]1CN(CCc2ccccc2)C[C@@H](CO)O1,15.5%,?,nt,-18.0,?,?
Cn1c(=O)c([N+](=O)[O-])c(NCc2ccccc2Cl)c2ccccc21,-12.8%,?,?,-78.6*,-5.3%,-9.0%
COc1ccc(Cn2cc(CN3CC(N4CCN(Cc5ccccc5F)CC4)CS3(=O)=O)nn2)cc1 (configuration not stated),23.1µM*,20.6µM*,nt,7.9,?,-4.7%
Cc1ccc(Cn2nc(C)c(NC(=O)c3cc(-c4ccc5c(c4)OCO5)on3)c2C)cc1,?,?,-23.1%,3.0,16.4µM*,8.91µM*
Cc1ccc(C)c(N2CCN(C(=S)Nc3ccc4nc(N5CCN(C)CC5)cc(C)c4c3)CC2)c1,?,11.6µM*,?,21.6,16.4µM*,?
Cc1cccn2cc(-c3ccc(S(=O)(=O)N4CCOCC4)cc3)nc12,-19.1%,16.4µM*,?,28.7,?,?
CCOC(=O)c1ccc(N2C(=O)c3n[nH]c(C)c3C2c2ccc(OC)cc2)cc1 (configuration not stated),?,?,?,-22.1,-17.4%,?
CN(C(=O)c1ccc2c(c1)N(Cc1cccc(Cl)c1)C(=O)c1ccccc1S2(=O)=O)C1CCCCC1,nt,?,nt,nt,20.6µM*,nt
Cc1ccccc1OCC(=O)N/N=C/c1ccc([N+](=O)[O-])o1,?,8.2µM*,?,7.6,10.3µM*,-26.1%
SMILES,HT1080 IDH1KD tx,TDP1 cell noCPT,ELG1 repair inh,IL1B secr inh,TDP1 cell CPT,HT1080-NT tox
C/C(=N\NC(=O)c1ccc(Br)o1)c1cc2c(cc1NC(=O)CCC(=O)O)OCO2,5.0%,-4.1%,6.9%,26.1,6.8%,0.1%
CC(=O)c1cccc(-c2ccnc3c2CC(C(=O)NCCC(F)(F)F)O3)c1 (configuration not stated),20.6µM*,?,nt,74.2,?,?
COc1cccc(-n2c(SCC(=O)NC3CC3)nc3ccccc3c2=O)c1,-7.9%,?,nt,8.0,-26.2%,-5.3%
O=C(Nc1ccccc1N1CCCC1)c1cccc(Cl)c1Cl,5.7%,?,0.8%,16.1,-26.1%,3.1%
O=C(NC1CCCCC1)C(c1cccnc1)N(C(=O)c1csnn1)c1ccccc1 (configuration not stated),12.3%,2.1%,1.7%,6.1,0.3%,16.3%
CCCCCCCCCC[N+](C)(C)CC/C=C1/c2ccccc2Sc2ccc(Cl)cc21,?,3.66µM*,-11.0%,-29.7,5.17µM*,?
Cc1ccc(NC(=O)Cn2ccn(-c3ccccc3)c(=O)c2=O)cc1,nt,-0.3%,nt,nt,-4.2%,nt
Cc1ccc(C2C(C#N)=C(N)Oc3cc4c(cc32)OCO4)cc1 (configuration not stated),?,?,?,-18.3,25.9µM*,?
Cc1cc(C)n(-c2nc3ccccc3nc2N2CCN(C(=O)c3ccccc3)CC2)n1,-0.8%,-28.6%,-3.9%,4.2,-19.3%,-3.0%
CC(=O)Nc1ccc(Nc2ccc([N+](=O)[O-])cn2)cc1,-12.8%,9.2µM*,-14.3%,13.8,?,8.2%
COc1ccc(C2CC(=O)Nc3c2c(C)nn3-c2nncc(-c3ccccc3)n2)c(OC)c1OC (configuration not stated),nt,?,nt,nt,-14.0%,nt
C[C@H](CO)N1C[C@H](C)[C@@H](CN(C)C(=O)C2CCCCC2)OCc2cn(nn2)CCCC1=O,15.8%,8.4%,nt,22.3,?,10.1%
